# Screening data (PubChem)
# In the library only some 4.3% were active in any assay of this set; here they are far more common.
# HSF-1 act: increases HSF-1 driven luciferase reporter signal; NIH3T3-HGL HSF-1 luciferase reporter, MG132, 8 h; 100% = twice DMSO control signal; activation, % at 9 µM; actives 1.7% (n = 300,000);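 active means mean replicate activation of at least 50% with a set share of replicates each reaching 50%; inconclusive means only one of those two conditions met; inactive means mean below 50% and too few replicates reaching it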;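 further: 0% = median of the neutral control wells and 100% = twice that signal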
# SMARCA2 act: activators of SMARCA2 function | MG213 cells, MMTV-luciferase reporter, dexamethasone, overnight | actives 1% (n = 370,000) | AID 652017 | activation, % at 9.1 µM; in the data active means activation above about 7.8%;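 further: 0% = vehicle wells and 100% = reference activator wells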
# HSF1 inhib: HSF1 inhibition; actives 0.77% (n = 300,000); NIH3T3-HGL HSE-luciferase, MG132-induced, luminescence 8 h; active compounds read low; activity change, negative = inhibition, % at 7.5 µM (by protocol);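 active means more than half of replicate wells show activity change below -50%, luminescence cut by over half; inconclusive means some wells, but at most half, below -50%; inactive means no replicate well below -50%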;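 further: luciferase reports HSF-1 transcriptional activity via heat shock element; 0% = median of DMSO wells and -100% = zero luminescence signal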
# Wnt bcat act: activates Wnt/beta-catenin signaling in a reporter cell assay; activator, plate reader; activation, % at 9.35 µM; actives 1.2% (n = 300,000); in the data active means activation above about 30%, passing the limit was not always enough; inconclusive means no clear call, values can overlap the other calls;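 further: 0% = neutral control wells and 100% = positive control wells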
# MITF act: MITF TRPM1 promoter activation in melanoma cells | SK-MEL-5 TRPM1-promoter luciferase, 24 h; % of positive control, neutral wells = 0 | activation, % at 12.5 µM | actives 0.75% (n = 300,000) | AID 588334;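 active means mean activation of at least 80% with every replicate also reaching 80%; inconclusive means mean reaches 80% but some replicate falls short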;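 further: 0% = neutral control wells and 100% = parthenolide positive control wells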
# esBAF inh: inhibitors of esBAF chromatin remodeling in mouse ES cells | Bmi1-luciferase knock-in reporter, 24 h; 100% = twice the neutral-well signal | AID 602393 | actives 2% (n = 350,000) | reporter increase, % at 12.5 µM; in the data active means activation above about 40%; inconclusive means no clear call, values can overlap the other calls;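 further: 0% = median of the plate's neutral control wells and 100% = double that signal; a rise in the Bmi1 reporter signal indicates esBAF inhibition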
# SMARCA2 act conf: confirmation of SMARCA2 (BRM) function activators. activation, % at 9.1 µM. shares compounds with SMARCA2 act. actives 30% (n = 3,500). MG213 cells, MMTV-luciferase with dexamethasone, luminescence, overnight; MG213 cells expressing E1A, Rb sequestered; DMSO wells 0%, reference activator 100%;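 active means activation above its plate's cutoff, the mean activation of tested wells plus 3 SD, cut at about 7.9% in these data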
# GAL4-VP16 Luc: counter-screen for SMARCA2 activators: GAL4-VP16 luciferase reporter activation; shares compounds with SMARCA2 act; HEK293 GAL4-VP16 pG5luc reporter, luciferase luminescence; scaled: DMSO wells 0%, SAHA wells 100%; activation, % at 9.1 µM; actives 41% (n = 3,500); AID 686939;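 active means activation above the solvent-only control well mean plus 3 SD, averaged across control plates, cut at about 5.2% in these data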
# An asterisk follows results filed as active; ? = inconclusive; . = no result shown.
SMILES,HSF-1 act,SMARCA2 act,HSF1 inhib,Wnt bcat act,MITF act,esBAF inh,SMARCA2 act conf,GAL4-VP16 Luc
CC(C)C(=O)Nc1sc2c(c1C#N)CCCCC2,9,12*,2,14,.,50*,2,2
Cc1ccccc1-n1c(C)nnc1SCC(=O)NNC(=O)c1ccccc1,0,8.0*,-21,1,-7,.,5,1
CCNC(=O)Nc1ccc2c(c1)C(=O)N(C)[C@@H]1CC[C@@H](CC(=O)NCC3CCCCC3)O[C@H]1CO2,.,.,.,.,.,-1,.,.
C[C@H]1CN([C@@H](C)CO)C(=O)Cc2cc(NC(=O)c3ccncc3)ccc2O[C@H]1CN(C)Cc1ccc(-c2ccccc2)cc1,.,.,.,.,.,-2,.,.
COc1ccc(Cl)cc1C(=O)NCCN(C)C,-1,-3,-3,1,1,.,.,.
O=C(c1ccco1)N1N=C(c2cccs2)CC1c1ccccc1O (stereo unspecified),16,-1,10,-2,0,.,.,.
C[C@H](CO)N1C[C@H](C)[C@@H](CN(C)C(=O)NC2CCCCC2)Oc2c(NC(=O)C3CCOCC3)cccc2C1=O,.,.,.,.,.,0,.,.
CC(=O)c1ccc(/C=C/c2nc3ccccc3n2C)o1,66*,8.8*,25,35*,.,.,23*,12*
Fc1cccc(C2NN=C(c3ccccc3)S2)c1 (stereo unspecified),61*,12*,25,-9,1,-18,14*,13*
Cc1cc(N2CCCC2)nc2ccc(NC(=S)NCCCN3CCC(C)CC3)cc12,54*,12*,14,-1,-28,.,19*,1
COc1ccc(-c2nc(N)ncc2-c2ccc(OC)c(OC)c2)c(O)c1,11,8.1*,0,0,6,-5,7,1
C/C(=N\Nc1nccnc1Cl)c1ccc(Br)cc1,-7,2,0,4,20,20,.,.
CNC(=O)c1ccsc1NC(=O)c1ccccc1,9,1,11,6,4,15,.,.
CCC(=O)Nc1cc(Cl)ccc1C(=O)O,4,9.4*,-4,-2,0,0,-3,2
O=C(CCN1C(=O)/C(=C\c2ccccc2)SC1=S)NNC(=O)c1ccncc1,16,9.7*,0,0,.,.,-5,0
O=S(=O)(Nc1nc2ccccc2nc1N1CCc2ccccc2C1)c1ccc(Cl)cc1,57*,9.0*,20,41*,6,.,-2,4
COc1ccc2c(c1)CC/C(=C/c1ccco1)C2=O,33,20*,12,29,?,.,4,12*
O=C(NC(=S)Nc1ccccn1)c1ccco1,38,8.8*,22,27,50,.,12*,8.6*
COc1cccc(-c2cnc3c(NC=O)cc(-c4cccc(C(=O)N(C)C)c4)cn23)c1,.,12*,.,-2,.,-8,7,5
COc1ccccc1-c1nc(C#N)c(N2CCC(Cc3ccccc3)CC2)o1,1,1,-5,4,6,2,.,.
C[C@H]1CCCCO[C@@H](CN(C)C(=O)c2ccncc2)[C@@H](C)CN([C@@H](C)CO)C(=O)c2cc(NS(=O)(=O)c3cn(C)cn3)ccc2O1,.,.,.,.,.,-4,.,.
CC(C)NC(=O)N(C)C[C@@H]1Oc2ccc(NC(=O)CCCN(C)C)cc2C(=O)N([C@H](C)CO)C[C@H]1C,.,.,.,.,.,-4,.,.
Cc1nc(-c2ccc3c(c2)OCCO3)cs1,23,2,24,-4,39,.,.,.
N#Cc1ccccc1NC(=O)Nc1cccs1,3,2,1,.,-3,.,.,.
Cc1cc(C)cc(C(=O)NCCCc2ccccc2)c1,26,-5,1,-1,-9,2,.,.
SMILES,HSF-1 act,SMARCA2 act,HSF1 inhib,Wnt bcat act,MITF act,esBAF inh,SMARCA2 act conf,GAL4-VP16 Luc
C[C@H](CO)N1C[C@H](C)[C@@H](CN(C)C(=O)Nc2ccccc2)OCCCC[C@H](C)Oc2ccc(NC(=O)CCC(F)(F)F)cc2C1=O,.,.,.,.,.,2,.,.
CCN(CC)CCn1nc2c3c(cccc3c1=O)-c1ccccc1-2,173*,35*,106,1,-69,.,72*,4
Cc1cccc(-c2noc(CCC(=O)NCc3ccccc3)n2)c1,7,-3,-3,2,.,-11,.,.
CC(=O)Nc1nc2ccc(NC(=O)c3ccco3)cc2s1,12,0,10,0,34,14,.,.
O=C1CC(Sc2ccc(Cl)cc2)C(=O)N1c1ccc2c(c1)OCCO2 (stereo unspecified),-3,8.4*,10,-1,.,.,-3,0
NC(=O)c1ccsc1NC(=O)c1coc2ccccc2c1=O,21,9.0*,2,?,57,.,23*,8.9*
O=C(Cc1csc(Nc2nc(=S)[nH]c3ccccc23)n1)NCCCN1CCN(c2ccccc2F)CC1,-6,15*,8,-6,-67,2,9.6*,2
O=C(c1ccccn1)N1C[C@H]2[C@@H](c3ccccc31)[C@@H](CO)N2C(=O)Nc1ccccc1,.,.,.,.,.,-3,.,.
Cn1cccc1/C=N/N1CCN(Cc2ccccc2)CC1,5,16*,2,0,3,4,1,1
CN1CCCC1CCNc1ccc2sc3ccccc3c(=O)c2c1 (stereo unspecified),-16,11*,-11,10,108*,-2,14*,7.5*
O=C(C1CCCN1S(=O)(=O)c1cccc2nsnc12)N1CCCCC1 (stereo unspecified),1,-2,3,4,7,4,.,.
COc1ccc(-c2nnc(OC)c3ccccc23)cc1,-7,0,-16,-1,-9,-2,.,.
Cc1noc(C)c1S(=O)(=O)Nc1ccc2c(c1)C(=O)N([C@H](C)CO)C[C@H](C)[C@@H](CN(C)C(=O)Cc1ccccc1)OCCCC[C@H](C)O2,.,.,.,.,.,7,.,.
O=C(Nc1ccc(OC(F)F)c(Cl)c1)c1ccccn1,70*,12*,24,-1,?,.,11*,19*
C[C@@H]1CN([C@H](C)CO)C(=O)c2cc(NS(=O)(=O)c3ccc(Cl)cc3)ccc2O[C@@H]1CN(C)C(=O)Nc1ccc(C(F)(F)F)cc1,.,.,.,.,.,3,.,.
COc1cccc(S(=O)(=O)N[C@H]2CC[C@H](CCN)O[C@@H]2CO)c1,.,.,.,.,.,1,.,.
COC(=O)[C@H]1[C@H](CO)[C@H]2Cn3c(ccc(-c4cncnc4)c3=O)[C@H]2N1C(=O)C1CCC1,.,.,.,.,.,4,.,.
O=C(COc1ccccc1CNCc1ccccc1)Nc1ccccc1,31,9.9*,10,.,20,3,3,1
CCOC(=O)C1CN(S(C)(=O)=O)c2cc(CC(=O)OC)ccc2O1 (stereo unspecified),-16,8.2*,-3,-12,5,.,-1,1
